One sequence from PMC7862700, “An all-to-all approach to the identification of sequence-specific readers for epigenetic DNA modifications on cytosine” can be followed below.

What all share (experiment): DAPPL (digital affinity profiling via proximity ligation, sequencing); 10 mM Tris-HCl pH 7.5, 50 mM NaCl, 1 mM DTT, 4% glycerol, room temperature, 30 min; GST-TFs on glutathione beads, 16-mer random dsDNA library, 0.1% formaldehyde crosslink after washing; high values mean tight binding
One test deals with T1, FLI1 (Homo sapiens, UniProt Q01543 1-452).
T1 sequence: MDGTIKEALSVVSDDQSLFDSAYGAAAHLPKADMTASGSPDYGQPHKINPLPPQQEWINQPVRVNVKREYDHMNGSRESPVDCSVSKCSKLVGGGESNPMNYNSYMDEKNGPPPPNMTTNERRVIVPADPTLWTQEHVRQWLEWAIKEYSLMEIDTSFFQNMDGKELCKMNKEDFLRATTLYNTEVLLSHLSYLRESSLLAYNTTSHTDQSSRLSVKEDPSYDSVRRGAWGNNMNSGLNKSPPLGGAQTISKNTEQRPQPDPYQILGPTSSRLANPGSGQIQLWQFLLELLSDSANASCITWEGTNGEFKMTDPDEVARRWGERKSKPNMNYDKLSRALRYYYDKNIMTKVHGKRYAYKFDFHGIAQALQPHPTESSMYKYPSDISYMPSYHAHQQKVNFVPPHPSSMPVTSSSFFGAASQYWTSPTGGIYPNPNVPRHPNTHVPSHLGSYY
The settings on record: protein: recombinant; tags: N-terminal GST; dsDNA, one strand shown. In a few lines:
(§1)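 Pools were built from human transcription factors expressed in yeast as GST fusions, captured on glutathione beads and DNA-barcoded, along with a tag-only sample. Incubation with 200 nmole of a 16-mer random double-stranded DNA library lasted 30 min at room temperature in Tris/NaCl/DTT/glycerol buffer, and was followed by washing, 0.1% formaldehyde crosslinking, proximity ligation, PCR amplification and Illumina NextSeq500 sequencing. Binding signal is the quotient of each hexamer's read frequency for a factor and its frequency for the tag-only sample.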

In a further test the target is T2, ELK1 (Homo sapiens, UniProt P19419 1-428).
T2 sequence: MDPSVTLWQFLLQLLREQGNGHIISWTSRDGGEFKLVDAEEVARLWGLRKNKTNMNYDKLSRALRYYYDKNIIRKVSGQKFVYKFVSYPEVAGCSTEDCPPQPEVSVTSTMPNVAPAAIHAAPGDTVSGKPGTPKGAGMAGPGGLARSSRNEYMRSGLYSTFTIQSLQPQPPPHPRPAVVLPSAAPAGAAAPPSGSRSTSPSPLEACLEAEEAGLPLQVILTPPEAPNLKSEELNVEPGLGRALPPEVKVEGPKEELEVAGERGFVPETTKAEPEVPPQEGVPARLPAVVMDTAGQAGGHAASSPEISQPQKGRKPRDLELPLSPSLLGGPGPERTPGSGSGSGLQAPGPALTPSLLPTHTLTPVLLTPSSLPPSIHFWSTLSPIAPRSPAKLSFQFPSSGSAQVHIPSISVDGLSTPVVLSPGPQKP
The note with it: protein: recombinant; tags: N-terminal GST; dsDNA, one strand shown. In a few lines: as §1

A further test addresses T3, GABPA (Homo sapiens, UniProt Q06546 1-454).
T3 sequence: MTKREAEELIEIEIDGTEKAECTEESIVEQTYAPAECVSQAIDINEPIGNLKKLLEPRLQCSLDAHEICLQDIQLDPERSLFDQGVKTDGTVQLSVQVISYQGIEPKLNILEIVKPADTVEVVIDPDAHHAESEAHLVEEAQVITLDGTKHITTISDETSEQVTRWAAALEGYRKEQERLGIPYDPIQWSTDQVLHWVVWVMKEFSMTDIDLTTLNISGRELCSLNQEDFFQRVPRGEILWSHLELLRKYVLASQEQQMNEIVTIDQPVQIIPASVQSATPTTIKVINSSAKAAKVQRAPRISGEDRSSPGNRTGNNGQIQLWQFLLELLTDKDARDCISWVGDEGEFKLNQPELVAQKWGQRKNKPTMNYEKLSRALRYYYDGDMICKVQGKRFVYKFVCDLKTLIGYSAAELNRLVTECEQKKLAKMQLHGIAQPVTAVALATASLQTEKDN
The note with it: protein: recombinant; tags: N-terminal GST; dsDNA, one strand shown. In a few lines:
as §1

The target of another test is T4, ERG (Homo sapiens, UniProt P11308 1-479).
T4 sequence: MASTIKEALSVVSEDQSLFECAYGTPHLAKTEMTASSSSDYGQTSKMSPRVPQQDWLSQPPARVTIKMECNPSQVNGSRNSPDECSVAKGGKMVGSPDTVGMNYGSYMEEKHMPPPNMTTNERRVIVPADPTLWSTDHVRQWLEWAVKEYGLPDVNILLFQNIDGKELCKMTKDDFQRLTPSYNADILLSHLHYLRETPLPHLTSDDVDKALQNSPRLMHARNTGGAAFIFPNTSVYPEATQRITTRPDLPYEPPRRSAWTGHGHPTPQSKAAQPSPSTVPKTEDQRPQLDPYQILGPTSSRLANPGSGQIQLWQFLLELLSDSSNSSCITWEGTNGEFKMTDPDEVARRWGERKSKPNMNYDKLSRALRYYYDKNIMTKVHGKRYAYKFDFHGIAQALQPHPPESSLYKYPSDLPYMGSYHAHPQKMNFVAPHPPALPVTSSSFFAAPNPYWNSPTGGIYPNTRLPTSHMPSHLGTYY
The settings on record: protein: recombinant; tags: N-terminal GST; dsDNA, one strand shown. In a few lines:
as §1

In another test the target is ELF1 (Homo sapiens, UniProt P32519 1-619). The note with it: protein: recombinant; tags: N-terminal GST; dsDNA, one strand shown. The method, boiled down: as §1
Chain of ELF1 (P32519 whole entry): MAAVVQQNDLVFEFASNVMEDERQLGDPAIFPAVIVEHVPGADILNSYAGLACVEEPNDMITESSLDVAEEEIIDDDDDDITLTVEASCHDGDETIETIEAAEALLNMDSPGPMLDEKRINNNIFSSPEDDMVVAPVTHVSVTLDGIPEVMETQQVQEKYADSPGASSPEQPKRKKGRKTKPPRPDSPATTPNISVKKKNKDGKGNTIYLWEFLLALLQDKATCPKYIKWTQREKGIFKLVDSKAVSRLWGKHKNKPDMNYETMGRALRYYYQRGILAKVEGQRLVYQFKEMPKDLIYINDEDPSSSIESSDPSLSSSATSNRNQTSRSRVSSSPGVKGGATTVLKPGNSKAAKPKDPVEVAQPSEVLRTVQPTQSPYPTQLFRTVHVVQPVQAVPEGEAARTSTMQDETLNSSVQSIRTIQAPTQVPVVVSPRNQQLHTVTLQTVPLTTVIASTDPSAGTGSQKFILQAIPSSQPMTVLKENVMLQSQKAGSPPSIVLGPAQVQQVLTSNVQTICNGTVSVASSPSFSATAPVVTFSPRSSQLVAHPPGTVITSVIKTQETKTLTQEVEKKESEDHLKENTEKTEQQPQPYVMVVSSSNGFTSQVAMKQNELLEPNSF
In a further test the target is T5, EHF (Homo sapiens, UniProt Q9NZC4 1-300).
T5 sequence: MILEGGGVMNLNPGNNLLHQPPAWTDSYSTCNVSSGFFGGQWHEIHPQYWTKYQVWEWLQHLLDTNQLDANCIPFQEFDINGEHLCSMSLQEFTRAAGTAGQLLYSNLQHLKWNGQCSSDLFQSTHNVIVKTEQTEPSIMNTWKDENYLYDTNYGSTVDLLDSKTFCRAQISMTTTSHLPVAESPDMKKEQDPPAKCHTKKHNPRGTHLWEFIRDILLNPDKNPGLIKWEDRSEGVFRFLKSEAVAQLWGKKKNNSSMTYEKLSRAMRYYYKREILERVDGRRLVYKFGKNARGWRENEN
The note with it: protein: recombinant; tags: N-terminal GST; dsDNA, one strand shown. The method, boiled down:
as §1

In another test the target is SPI1 (Homo sapiens, UniProt P17947 1-270). The settings on record: protein: recombinant; tags: N-terminal GST; dsDNA, one strand shown. The method, boiled down: as §1
A further test concerns the target SPIB (Homo sapiens, UniProt Q01892 1-262). The note with it: protein: recombinant; tags: N-terminal GST; dsDNA, one strand shown. The method, boiled down:
as §1

In a further test the target is T6, ELK3 (Homo sapiens, UniProt P41970 1-407).
T6 sequence: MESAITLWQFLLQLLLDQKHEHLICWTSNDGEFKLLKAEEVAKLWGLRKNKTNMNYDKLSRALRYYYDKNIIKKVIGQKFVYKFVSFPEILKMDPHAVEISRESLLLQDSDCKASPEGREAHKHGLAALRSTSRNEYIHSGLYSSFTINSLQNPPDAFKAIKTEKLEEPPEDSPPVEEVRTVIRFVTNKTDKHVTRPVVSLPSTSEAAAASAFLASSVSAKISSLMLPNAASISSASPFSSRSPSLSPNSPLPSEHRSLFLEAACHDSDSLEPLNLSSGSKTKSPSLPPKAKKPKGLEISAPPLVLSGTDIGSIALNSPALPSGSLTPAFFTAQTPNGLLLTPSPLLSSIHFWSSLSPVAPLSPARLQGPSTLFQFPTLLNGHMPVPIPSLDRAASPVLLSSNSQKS
The settings on record: protein: recombinant; tags: N-terminal GST; dsDNA, one strand shown. In a few lines:
as §1

The target in the next test is T7, FEV (Homo sapiens, UniProt Q99581 1-238).
T7 sequence: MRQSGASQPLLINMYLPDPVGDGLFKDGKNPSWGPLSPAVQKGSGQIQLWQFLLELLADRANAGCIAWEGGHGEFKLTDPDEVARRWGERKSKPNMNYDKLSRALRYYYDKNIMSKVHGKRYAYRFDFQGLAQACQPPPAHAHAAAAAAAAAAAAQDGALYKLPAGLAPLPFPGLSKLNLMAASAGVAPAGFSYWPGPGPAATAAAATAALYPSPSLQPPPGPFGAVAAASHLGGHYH
The note with it: protein: recombinant; tags: N-terminal GST; dsDNA, one strand shown. In a few lines:
as §1

The target of another test is ETV5 (Homo sapiens, UniProt P41161 1-510). The note with it: protein: recombinant; tags: N-terminal GST; dsDNA, one strand shown. The method, boiled down: as §1
Chain of ETV5 (P41161 whole entry): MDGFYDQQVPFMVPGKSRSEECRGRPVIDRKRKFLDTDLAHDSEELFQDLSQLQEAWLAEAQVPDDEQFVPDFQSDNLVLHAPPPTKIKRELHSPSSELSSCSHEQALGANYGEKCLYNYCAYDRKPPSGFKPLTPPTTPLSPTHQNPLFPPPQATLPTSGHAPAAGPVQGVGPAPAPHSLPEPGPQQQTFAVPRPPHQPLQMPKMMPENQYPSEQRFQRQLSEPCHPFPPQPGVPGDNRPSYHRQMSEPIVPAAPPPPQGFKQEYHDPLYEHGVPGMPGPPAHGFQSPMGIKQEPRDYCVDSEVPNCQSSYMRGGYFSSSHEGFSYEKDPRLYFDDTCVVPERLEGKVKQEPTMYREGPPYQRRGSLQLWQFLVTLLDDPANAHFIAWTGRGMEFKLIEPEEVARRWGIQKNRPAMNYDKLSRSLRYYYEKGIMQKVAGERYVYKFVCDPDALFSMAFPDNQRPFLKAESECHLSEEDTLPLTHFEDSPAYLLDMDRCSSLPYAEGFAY
In the next test the target is HSF1 (Homo sapiens, UniProt Q00613 1-529). The note with it: protein: recombinant; tags: N-terminal GST; chain copies: 3; dsDNA, one strand shown. In a few lines: as §1
Chain of HSF1 (Q00613 whole entry): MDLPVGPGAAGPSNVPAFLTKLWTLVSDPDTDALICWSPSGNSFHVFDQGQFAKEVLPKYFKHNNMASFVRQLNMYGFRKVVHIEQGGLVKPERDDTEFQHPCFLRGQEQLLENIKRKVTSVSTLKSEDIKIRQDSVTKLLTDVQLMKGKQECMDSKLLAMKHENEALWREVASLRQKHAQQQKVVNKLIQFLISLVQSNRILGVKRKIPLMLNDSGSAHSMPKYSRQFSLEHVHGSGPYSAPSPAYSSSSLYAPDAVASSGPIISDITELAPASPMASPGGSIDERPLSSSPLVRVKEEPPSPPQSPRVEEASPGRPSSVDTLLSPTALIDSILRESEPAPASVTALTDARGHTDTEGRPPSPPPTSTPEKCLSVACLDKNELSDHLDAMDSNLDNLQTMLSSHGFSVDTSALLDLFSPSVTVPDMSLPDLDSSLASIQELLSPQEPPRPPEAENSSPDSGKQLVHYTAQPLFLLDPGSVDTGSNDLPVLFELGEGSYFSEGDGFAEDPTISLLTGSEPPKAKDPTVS
The target of another test is T8, SPIC (Homo sapiens, UniProt Q8N5J4 1-248).
T8 sequence: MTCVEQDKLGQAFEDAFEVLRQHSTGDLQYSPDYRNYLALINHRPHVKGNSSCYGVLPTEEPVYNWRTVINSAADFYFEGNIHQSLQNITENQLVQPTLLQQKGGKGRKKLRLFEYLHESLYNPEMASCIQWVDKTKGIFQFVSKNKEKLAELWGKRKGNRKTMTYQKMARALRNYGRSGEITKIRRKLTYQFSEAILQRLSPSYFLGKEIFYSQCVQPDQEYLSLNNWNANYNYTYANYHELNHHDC
The settings on record: protein: recombinant; tags: N-terminal GST; dsDNA, one strand shown. The method, boiled down:
as §1

Another test deals with ELF4 (Homo sapiens, UniProt Q99607 1-663). The settings on record: protein: recombinant; tags: N-terminal GST; dsDNA, one strand shown. In a few lines:
as §1

For the next test, the target named is T9, ELK4 (Homo sapiens, UniProt P28324-2 1-405).
T9 sequence: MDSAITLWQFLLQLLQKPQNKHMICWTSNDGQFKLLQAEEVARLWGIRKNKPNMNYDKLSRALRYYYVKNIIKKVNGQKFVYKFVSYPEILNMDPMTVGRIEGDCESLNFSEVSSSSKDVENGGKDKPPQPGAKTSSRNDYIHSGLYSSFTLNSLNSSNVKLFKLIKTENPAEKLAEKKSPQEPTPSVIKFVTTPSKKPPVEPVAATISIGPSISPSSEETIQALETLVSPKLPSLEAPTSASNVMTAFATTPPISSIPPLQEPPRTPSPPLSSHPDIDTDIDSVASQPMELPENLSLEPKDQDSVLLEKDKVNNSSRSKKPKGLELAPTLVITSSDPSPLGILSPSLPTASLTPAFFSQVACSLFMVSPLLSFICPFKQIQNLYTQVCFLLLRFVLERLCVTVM
The settings on record: protein: recombinant; tags: N-terminal GST; dsDNA, one strand shown. In a few lines:
as §1

In the next test the target is T10, ETV2 (Homo sapiens, UniProt O00321 1-342).
T10 sequence: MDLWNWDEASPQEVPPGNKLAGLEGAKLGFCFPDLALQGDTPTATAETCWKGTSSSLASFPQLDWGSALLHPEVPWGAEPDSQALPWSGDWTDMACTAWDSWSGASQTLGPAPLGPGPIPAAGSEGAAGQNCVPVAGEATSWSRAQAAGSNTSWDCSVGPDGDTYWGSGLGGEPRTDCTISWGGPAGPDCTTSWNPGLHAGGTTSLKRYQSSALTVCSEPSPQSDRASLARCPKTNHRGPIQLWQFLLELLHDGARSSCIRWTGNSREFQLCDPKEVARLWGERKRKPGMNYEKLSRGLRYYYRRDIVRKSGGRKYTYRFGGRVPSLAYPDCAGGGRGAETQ
The settings on record: protein: recombinant; tags: N-terminal GST; dsDNA, one strand shown. In a few lines: as §1

The target in the next test is T11, ELF3 (Homo sapiens, UniProt P78545 1-371).
T11 sequence: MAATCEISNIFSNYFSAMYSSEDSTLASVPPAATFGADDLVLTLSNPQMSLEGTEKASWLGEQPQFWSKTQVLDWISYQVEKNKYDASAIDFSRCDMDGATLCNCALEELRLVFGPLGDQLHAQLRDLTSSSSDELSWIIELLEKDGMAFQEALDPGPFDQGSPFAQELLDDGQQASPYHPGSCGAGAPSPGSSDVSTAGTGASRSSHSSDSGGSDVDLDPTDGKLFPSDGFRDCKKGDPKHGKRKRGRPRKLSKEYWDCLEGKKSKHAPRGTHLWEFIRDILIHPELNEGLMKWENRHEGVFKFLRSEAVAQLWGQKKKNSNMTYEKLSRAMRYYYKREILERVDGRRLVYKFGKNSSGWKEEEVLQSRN
The note with it: protein: recombinant; tags: N-terminal GST; dsDNA, one strand shown. In a few lines:
as §1

Another test concerns the target CRX (Homo sapiens, UniProt O43186 1-299). The note with it: protein: recombinant; tags: N-terminal GST; dsDNA, one strand shown. The method, boiled down:
as §1

The target in another test is ETV1 (Homo sapiens, UniProt P50549 1-477). The note with it: protein: recombinant; tags: N-terminal GST; dsDNA, one strand shown. In a few lines:
as §1

Chain of ETV1 (P50549 whole entry): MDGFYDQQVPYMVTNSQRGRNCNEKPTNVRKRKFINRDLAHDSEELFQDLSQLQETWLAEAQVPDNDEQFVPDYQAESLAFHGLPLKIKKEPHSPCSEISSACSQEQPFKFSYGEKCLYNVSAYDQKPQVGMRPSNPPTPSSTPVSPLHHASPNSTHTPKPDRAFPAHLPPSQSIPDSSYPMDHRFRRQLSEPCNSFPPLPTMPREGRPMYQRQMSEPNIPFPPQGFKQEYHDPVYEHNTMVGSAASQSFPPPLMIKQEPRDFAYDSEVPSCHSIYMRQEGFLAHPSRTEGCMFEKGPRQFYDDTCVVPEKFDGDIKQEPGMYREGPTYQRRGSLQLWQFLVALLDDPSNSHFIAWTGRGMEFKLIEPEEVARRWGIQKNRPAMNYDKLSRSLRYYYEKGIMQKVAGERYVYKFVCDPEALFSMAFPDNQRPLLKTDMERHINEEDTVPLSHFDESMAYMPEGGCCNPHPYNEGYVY
Chain of CRX (O43186 whole entry): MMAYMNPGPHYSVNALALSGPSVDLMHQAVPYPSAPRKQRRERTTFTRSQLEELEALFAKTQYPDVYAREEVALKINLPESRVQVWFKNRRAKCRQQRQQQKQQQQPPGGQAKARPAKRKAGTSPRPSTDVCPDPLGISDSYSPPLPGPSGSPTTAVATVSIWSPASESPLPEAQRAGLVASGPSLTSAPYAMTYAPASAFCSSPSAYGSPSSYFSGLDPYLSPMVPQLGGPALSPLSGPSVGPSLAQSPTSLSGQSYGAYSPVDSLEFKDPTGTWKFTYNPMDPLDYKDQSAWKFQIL
Chain of ELF4 (Q99607 whole entry): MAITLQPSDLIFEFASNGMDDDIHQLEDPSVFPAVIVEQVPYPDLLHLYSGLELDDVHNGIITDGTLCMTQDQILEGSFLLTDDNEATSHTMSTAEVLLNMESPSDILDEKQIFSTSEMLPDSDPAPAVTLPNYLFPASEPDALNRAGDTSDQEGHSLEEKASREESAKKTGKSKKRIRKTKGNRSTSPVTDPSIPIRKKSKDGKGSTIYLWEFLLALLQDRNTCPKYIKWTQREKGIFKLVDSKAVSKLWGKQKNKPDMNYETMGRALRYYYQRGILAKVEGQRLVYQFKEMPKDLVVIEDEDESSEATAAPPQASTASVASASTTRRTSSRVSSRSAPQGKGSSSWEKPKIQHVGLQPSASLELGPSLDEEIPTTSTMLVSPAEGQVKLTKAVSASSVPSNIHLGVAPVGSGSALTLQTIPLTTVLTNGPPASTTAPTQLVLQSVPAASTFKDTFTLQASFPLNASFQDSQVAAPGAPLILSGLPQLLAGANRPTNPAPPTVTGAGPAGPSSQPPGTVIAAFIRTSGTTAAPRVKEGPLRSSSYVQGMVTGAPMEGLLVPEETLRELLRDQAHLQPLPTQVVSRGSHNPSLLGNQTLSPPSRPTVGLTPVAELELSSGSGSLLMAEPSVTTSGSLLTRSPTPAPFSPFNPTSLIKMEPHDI
Chain of SPIB (Q01892 whole entry): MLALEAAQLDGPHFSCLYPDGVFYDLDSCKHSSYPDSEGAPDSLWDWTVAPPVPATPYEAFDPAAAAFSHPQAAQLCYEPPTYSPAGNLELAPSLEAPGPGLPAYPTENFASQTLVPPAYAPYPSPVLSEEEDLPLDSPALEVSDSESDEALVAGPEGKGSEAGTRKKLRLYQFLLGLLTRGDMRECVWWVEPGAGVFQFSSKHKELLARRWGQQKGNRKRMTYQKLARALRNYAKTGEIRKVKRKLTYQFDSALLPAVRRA

TCCTGG: the binding signal was 1.66 fold enrichment (6-mer frequency, TF over GST control) in the test with FLI1; 1.47 fold enrichment (6-mer frequency, TF over GST control) with ELK1; 1.69 fold enrichment (6-mer frequency, TF over GST control) with GABPA; 1.85 fold enrichment (6-mer frequency, TF over GST control) with ERG; 1.69 fold enrichment (6-mer frequency, TF over GST control) with ELF1; 1.66 fold enrichment (6-mer frequency, TF over GST control) with EHF. Also, the binding signal with SPI1 is 1.63 fold enrichment (6-mer frequency, TF over GST control); with SPIB, 1.74 fold enrichment (6-mer frequency, TF over GST control); with ELK3, 1.55 fold enrichment (6-mer frequency, TF over GST control); with FEV it was 1.46 fold enrichment (6-mer frequency, TF over GST control); with ETV5, 1.68 fold enrichment (6-mer frequency, TF over GST control); in the test with HSF1, 1.29 fold enrichment (6-mer frequency, TF over GST control). The binding signal in the test with SPIC is 1.54 fold enrichment (6-mer frequency, TF over GST control); in the test with ELF4, 1.53 fold enrichment (6-mer frequency, TF over GST control); with ELK4 it was 1.38 fold enrichment (6-mer frequency, TF over GST control); with ETV2, 2.03 fold enrichment (6-mer frequency, TF over GST control); in the test with ELF3, 1.17 fold enrichment (6-mer frequency, TF over GST control); in the test with CRX, 1.27 fold enrichment (6-mer frequency, TF over GST control). For the same sequence, the binding signal with ETV1 is 1.68 fold enrichment (6-mer frequency, TF over GST control).
